Where a chain is given by its changes, count along the chain named. Over roughly 16,000 sequences, “ka relative to ugcaugu” has its median near 0.0091; the highest 2% begin near 0.032. This excerpt belongs to a sample that is enriched for the highest values.

First the molecules themselves.
T1: RBFOX1 RRM (Homo sapiens, UniProt Q9NWB1 109-208)
T1 sequence: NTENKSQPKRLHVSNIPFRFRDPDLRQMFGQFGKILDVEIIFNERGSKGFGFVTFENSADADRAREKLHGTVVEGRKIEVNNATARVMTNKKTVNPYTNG

B1: ACAGCUC (DNA:RNA)
RNA: GGGAGACCGGAAUUCAGAUUGUCCACAGCUCUUAAAUCCCGUCGUAGCCACCA
DNA 1: CAATCTGAATTCCGGTCTCCC
DNA 2: TGGTGGCTACGACGGGATT
B2: CUAUCUG (DNA:RNA)
RNA: B1 RNA with A25C, C26U, G28U, C31G
DNA 1: CAATCTGAATTCCGGTCTCCC
DNA 2: TGGTGGCTACGACGGGATT
B3: UAAGCGA (DNA:RNA)
RNA: B1 RNA with A25U, C26A, U30G, C31A
DNA 1: CAATCTGAATTCCGGTCTCCC
DNA 2: TGGTGGCTACGACGGGATT
B4: GGUCAGA (DNA:RNA)
RNA: GGGAGACCGGAAUUCAGAUUGUCCGGUCAGAUUAAAUCCCGUCGUAGCCACCA
DNA 1: CAATCTGAATTCCGGTCTCCC
DNA 2: TGGTGGCTACGACGGGATT
B5: CAUUUGG (DNA:RNA)
RNA: B4 RNA with G25C, G26A, C28U, A29U, A31G
DNA 1: CAATCTGAATTCCGGTCTCCC
DNA 2: TGGTGGCTACGACGGGATT
B6: GACUAUC (DNA:RNA)
RNA: B1 RNA with A25G, C26A, A27C, G28U, C29A
DNA 1: CAATCTGAATTCCGGTCTCCC
DNA 2: TGGTGGCTACGACGGGATT
B7: AAAGUAC (DNA:RNA)
RNA: B1 RNA with C26A, C29U, U30A
DNA 1: CAATCTGAATTCCGGTCTCCC
DNA 2: TGGTGGCTACGACGGGATT
B8: AAAACUA (DNA:RNA)
RNA: B1 RNA with C26A, G28A, C31A
DNA 1: CAATCTGAATTCCGGTCTCCC
DNA 2: TGGTGGCTACGACGGGATT
B9: GAUCUCU (DNA:RNA)
RNA: B4 RNA with G26A, A29U, G30C, A31U
DNA 1: CAATCTGAATTCCGGTCTCCC
DNA 2: TGGTGGCTACGACGGGATT
B10: UUAAGUU (DNA:RNA)
RNA: B1 RNA with A25U, C26U, G28A, C29G, C31U
DNA 1: CAATCTGAATTCCGGTCTCCC
DNA 2: TGGTGGCTACGACGGGATT
B11: CGCGUGC (DNA:RNA)
RNA: B1 RNA with A25C, C26G, A27C, C29U, U30G
DNA 1: CAATCTGAATTCCGGTCTCCC
DNA 2: TGGTGGCTACGACGGGATT
B12: UGCGUGU (DNA:RNA)
RNA: B4 RNA with G25U, U27C, C28G, A29U, A31U
DNA 1: CAATCTGAATTCCGGTCTCCC
DNA 2: TGGTGGCTACGACGGGATT
B13: UCCUGCG (DNA:RNA)
RNA: B1 RNA with A25U, A27C, G28U, C29G, U30C, C31G
DNA 1: CAATCTGAATTCCGGTCTCCC
DNA 2: TGGTGGCTACGACGGGATT
B14: UGCGCGU (DNA:RNA)
RNA: B1 RNA with A25U, C26G, A27C, U30G, C31U
DNA 1: CAATCTGAATTCCGGTCTCCC
DNA 2: TGGTGGCTACGACGGGATT
B15: UGCUGCG (DNA:RNA)
RNA: B4 RNA with G25U, U27C, C28U, A29G, G30C, A31G
DNA 1: CAATCTGAATTCCGGTCTCCC
DNA 2: TGGTGGCTACGACGGGATT
B16: UUCGUGC (DNA:RNA)
RNA: B1 RNA with A25U, C26U, A27C, C29U, U30G
DNA 1: CAATCTGAATTCCGGTCTCCC
DNA 2: TGGTGGCTACGACGGGATT
B17: CUGCGUG (DNA:RNA)
RNA: B1 RNA with A25C, C26U, A27G, G28C, C29G, C31G
DNA 1: CAATCTGAATTCCGGTCTCCC
DNA 2: TGGTGGCTACGACGGGATT
B18: UGCGUGC (DNA:RNA)
RNA: B1 RNA with A25U, C26G, A27C, C29U, U30G
DNA 1: CAATCTGAATTCCGGTCTCCC
DNA 2: TGGTGGCTACGACGGGATT
B19: UGCGUCC (DNA:RNA)
RNA: B1 RNA with A25U, C26G, A27C, C29U, U30C
DNA 1: CAATCTGAATTCCGGTCTCCC
DNA 2: TGGTGGCTACGACGGGATT
B20: UGCGUUU (DNA:RNA)
RNA: B1 RNA with A25U, C26G, A27C, C29U, C31U
DNA 1: CAATCTGAATTCCGGTCTCCC
DNA 2: TGGTGGCTACGACGGGATT
B21: UGCGUCG (DNA:RNA)
RNA: B1 RNA with A25U, C26G, A27C, C29U, U30C, C31G
DNA 1: CAATCTGAATTCCGGTCTCCC
DNA 2: TGGTGGCTACGACGGGATT
B22: UGUGUCC (DNA:RNA)
RNA: B1 RNA with A25U, C26G, A27U, C29U, U30C
DNA 1: CAATCTGAATTCCGGTCTCCC
DNA 2: TGGTGGCTACGACGGGATT
B23: CCGCACU (DNA:RNA)
RNA: B4 RNA with G25C, G26C, U27G, G30C, A31U
DNA 1: CAATCTGAATTCCGGTCTCCC
DNA 2: TGGTGGCTACGACGGGATT
B24: CGCCCCU (DNA:RNA)
RNA: B4 RNA with G25C, U27C, A29C, G30C, A31U
DNA 1: CAATCTGAATTCCGGTCTCCC
DNA 2: TGGTGGCTACGACGGGATT
B25: UUCUAAG (DNA:RNA)
RNA: B4 RNA with G25U, G26U, U27C, C28U, G30A, A31G
DNA 1: CAATCTGAATTCCGGTCTCCC
DNA 2: TGGTGGCTACGACGGGATT
B26: GGUGUGG (DNA:RNA)
RNA: B4 RNA with C28G, A29U, A31G
DNA 1: CAATCTGAATTCCGGTCTCCC
DNA 2: TGGTGGCTACGACGGGATT
B27: AUUAACU (DNA:RNA)
RNA: B4 RNA with G25A, G26U, C28A, G30C, A31U
DNA 1: CAATCTGAATTCCGGTCTCCC
DNA 2: TGGTGGCTACGACGGGATT
B28: GUUCCAG (DNA:RNA)
RNA: B4 RNA with G26U, A29C, G30A, A31G
DNA 1: CAATCTGAATTCCGGTCTCCC
DNA 2: TGGTGGCTACGACGGGATT
B29: UAUCCAA (DNA:RNA)
RNA: B4 RNA with G25U, G26A, A29C, G30A
DNA 1: CAATCTGAATTCCGGTCTCCC
DNA 2: TGGTGGCTACGACGGGATT
B30: CCACCGU (DNA:RNA)
RNA: B1 RNA with A25C, G28C, U30G, C31U
DNA 1: CAATCTGAATTCCGGTCTCCC
DNA 2: TGGTGGCTACGACGGGATT
B31: GUAAUAU (DNA:RNA)
RNA: B1 RNA with A25G, C26U, G28A, C29U, U30A, C31U
DNA 1: CAATCTGAATTCCGGTCTCCC
DNA 2: TGGTGGCTACGACGGGATT

The experiment has as its target T1, RBFOX1 RRM. Briefly: EMSA; HiTS-Eq, 1 nM pool, 10 min; buffer printed only for the single-RNA assays: 10 mM Tris pH 7.5, 150 mM NaCl, 3.4 mM EDTA, 0.001% NP-40, 30 C. The note with it: tags: His6 N-terminal (pET28a); label: 5' 32P. The procedure, abridged: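 These values rest on relative association constants, computed from read-count changes of each RNA species versus the control reaction and normalised to the cognate motif. Reads came from free RNA recovered by 8% native PAGE after purified RbFox RRM (wild type or mutant) at increasing concentrations was equilibrated for 10 min in 50 µL with 1 nM of a 5′-radiolabelled pool with 7 randomized nucleotides and DNA-annealed flanks.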
On the technique in general: In EMSA bound probe runs differently from free probe, usually more slowly.
For the molecule B1, the binding signal is 0.00303 KA relative to UGCAUGU.
With B2, the binding signal was 0.00983 KA relative to UGCAUGU.
For the molecule B3, the binding signal was 0.0108 KA relative to UGCAUGU.
Take B4: the binding signal is 0.00171 KA relative to UGCAUGU.
As for B5, the figure is 0.014 KA relative to UGCAUGU; as for B6, 0.00429 KA relative to UGCAUGU; as for B7, 0.00371 KA relative to UGCAUGU.
The same measure for B8: 0.00178 KA relative to UGCAUGU; for B9: 0.0194 KA relative to UGCAUGU.
As for B10, the figure is 0.0109 KA relative to UGCAUGU.
B11: the binding signal is 0.0241 KA relative to UGCAUGU.
On to B12, for which the binding signal was 0.0418 KA relative to UGCAUGU.
As for B13, the figure is 0.0166 KA relative to UGCAUGU.
The same measure for B14: 0.0288 KA relative to UGCAUGU; for B15: 0.0333 KA relative to UGCAUGU; for B16: 0.0243 KA relative to UGCAUGU.
Turning to B17, the binding signal was 0.035 KA relative to UGCAUGU.
As for B18, the figure is 0.0465 KA relative to UGCAUGU; as for B19, 0.0132 KA relative to UGCAUGU; as for B20, 0.0236 KA relative to UGCAUGU.
The same measure for B21: 0.0236 KA relative to UGCAUGU; for B22: 0.0226 KA relative to UGCAUGU; for B23: 0.00621 KA relative to UGCAUGU.
For B24, the binding signal was 0.00718 KA relative to UGCAUGU.
The same measure for B25: 0.00998 KA relative to UGCAUGU.
As for B26, the figure is 0.0188 KA relative to UGCAUGU.
As for B27, the figure is 0.00102 KA relative to UGCAUGU; as for B28, 0.0134 KA relative to UGCAUGU.
As to B29, the binding signal was 0.00131 KA relative to UGCAUGU.
Consider B30, for which the binding signal was 0.0012 KA relative to UGCAUGU.
As for B31, the figure is 0.00279 KA relative to UGCAUGU.

For the origin of these results see publication PMC9911399, “Two distinct binding modes provide the RNA-binding protein RbFox with extraordinary sequence specificity”.
